# High-throughput results from PubChem.
# In the library only some 3.6% were active in any assay of this set; here they are far more common.
# NRP1-CendR mod: modulators of CendR peptide binding to human neuropilin-1; FAM-RPARPAR peptide binding to NRP-1, fluorescence polarization; inhibition, % at 25 µM; 0.85% of 360,000 active; AID 602438;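 active = inhibition or corrected inhibition above about 18%, plus a signal ratio from 0.5 to 1.5, limit read from the data, passing the limit was not always enough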
# Myeloid diff 2: promotes myeloid progenitor differentiation; ER-HoxA9 myeloid progenitors, lysozyme-GFP differentiation, flow cytometry; calls only at 10 µM; 1% of 360,000 active;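 active = normalized GFP-positive differentiation at or above the plate's own cutoff, the solvent-only control mean plus 3 SD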;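 note: cells exposed to compound for four days before flow analysis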
# CRFBP-R2 block: CRF-BP/CRF-R2 complex antagonism | HEK293 CRF-R2/CRF-BP, CRF-induced calcium fluorescence | inhibition, % at 11.8 µM | 0.59% of 350,000 active;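 active = inhibition of the ligand-induced calcium signal above about 50% at the single tested concentration, limit read from the data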
# FAS TE block: FAS thioesterase (human) inhibition; P49327; recombinant FAS-TE, OMFH fluorogenic substrate, fluorescence endpoint; inhibition, % at 15 µM; 0.67% of 360,000 active; AID 602261;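 active = compounds whose normalised, plate-corrected inhibition of enzyme fluorescence in the single-dose primary screen is 50% or more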;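 note: 0% = DMSO with enzyme and 100% = substrate without enzyme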
# NadD block: blocks S. aureus nicotinate mononucleotide adenylyltransferase; purified NadD enzyme, colorimetric absorbance read-out; 0.78% of 360,000 active; inhibition, % at 20 µM; in the data active = inhibition above about 26%
# Numbers without * were called inactive; i = inactive; ? = inconclusive; · = no result given; + = active, no number; ! = a repeat was not active.
SMILES,NRP1-CendR mod,Myeloid diff 2,CRFBP-R2 block,FAS TE block,NadD block
COc1ccc(CCN(C)CCc2ccc(OC)c(OC)c2)cc1OC,6.9,+,13.4,-4.1,2.0
O=C(NCc1ccccc1)C12CN(Cc3ccccc3)CC1C(c1ccc([N+](=O)[O-])cc1)=NO2 (stereo not drawn),1.0,i,4.5,25.5,3.1
Cc1[nH]n(-c2ccc([N+](=O)[O-])cc2)c(=O)c1C=NCCN1CCN(C(=O)c2ccccc2)CC1,4.2,i,-15.3,13.7,-6.0
Cc1ccc(S(=O)(=O)c2cn(C)c3cc(N4CCOCC4)c(F)cc3c2=O)cc1,6.1,i,0.2,-3.7,2.9
c1ccc(-[n+]2nc(Nc3cccc4ccccc34)sc2-c2c3ccccc3cc3ccccc23)cc1,17.3,?,0.9,-152.3,41.9*
O=C(/C=C/c1ccc(Cl)cc1)N1CCN(c2ccc([N+](=O)[O-])c(N3CCOCC3)c2)CC1,9.4,?,28.4,34.7,6.2
O=C(CN1CCN(C(=O)c2cccc(S(=O)(=O)N3CCCC3)c2)CC1)Nc1ccc(F)cc1,13.2,i,-1.3,-2.3,-1.4
CCOc1ccccc1N(CC(=O)N1CCOCC1)S(=O)(=O)c1ccc(SC)cc1,28.5*,i,-28.1,-3.9,-5.5
CC(C)(C)OC(=O)N1CCC(NC(=O)c2[nH]cnc2C(=O)Nc2ccccc2)CC1,2.0,+,0.3,10.8,3.4
Nc1cc2nsnc2cc1Br,39.7*,?,-8.7,25.6,3.3
CN(Cc1ccccc1)c1ccc(N2C(=O)CCCC2=O)cc1[N+](=O)[O-],2.6,i,17.1,-1.7,-3.7
Cc1c(-c2ncn[nH]2)sc(C#N)c1-c1ccccc1,6.8,i,58.8*,-143.9,3.0
C(=N/n1c2ccccc2c2ccccc21)/c1ccco1,2.5,i,10.4,27.2,-1.0
COc1ccc(Cl)cc1C(Nc1cccnc1)c1ccc2cccnc2c1O (stereo not drawn),5.2,i,-35.0,-4.6,40.2*
Cc1cc(/C=C2/C(=O)N(C)C(=S)N2C)c(C)n1C1CC1,-59.6,+,-3.4,4.0,5.8
Cc1ccc(C(O)CN2C3=NCCN3c3ccccc32)cc1 (stereo not drawn),56.0*,i,16.1,-11.5,-4.7
Cc1ccc(OCC(=O)N/N=C/c2cccn2C)cc1,-9.8,i,-12.1,-2.0,-4.1
O=C(Cn1nnc(-c2ccccc2)n1)N/N=C/c1cc([N+](=O)[O-])ccc1O,0.3,i,21.8,-9.7,-1.8
COc1ccc(F)cc1CN1CCN(C(=O)c2ccc(S(=O)(=O)N3CCCCCC3)cc2)CC1,-9.8,i,1.6,14.3,3.6
COc1ccc(OCCCC(=O)Nc2cccnc2)cc1,-11.6,i,53.0*,-7.1,-3.7
CC[C@@H](C)[C@@H](C(=O)N1CCN(C(=O)OC(C)(C)C)CC1)n1cc(CCCN=C(NC(=O)OC(C)(C)C)NC(=O)OC(C)(C)C)nn1,26.2*,i,3.6,10.2,-8.4
CCOC(=O)[C@@H]1[C@H]2COc3cc(OC)ccc3[C@H]2N2C(=O)N(c3cccc(F)c3)C(=O)[C@@]12C,25.3*,i,-11.2,32.1,-16.8
Nc1cc2c(cc1Cl)-c1ccc([N+](=O)[O-])cc1C2=NO,-122.7,·,-3.0,-53.4,15.6
CN(NC(=O)C(=O)NCc1ccco1)C(=O)Nc1ccc(Cl)cc1,0.8,i,·,0.5,5.0
O=C(COc1ccccc1[N+](=O)[O-])Nc1ccc2c(c1)CCC2,4.3,i,3.4,5.5,-4.3
SMILES,NRP1-CendR mod,Myeloid diff 2,CRFBP-R2 block,FAS TE block,NadD block
Oc1ccc2oc3c(c2c1)CCCC3,28.4*,i,-4.0,0.9,-0.4
CCOC1=C2[C@@H](CN(S(=O)(=O)c3ccc(C)cc3)[C@H]2c2cccc3ccccc23)[C@H]2C(=O)N(CC)C(=O)[C@H]2C1,15.0,i,·,24.3,-2.8
CC(CCc1ccccc1)NC(=O)CNC(=O)c1cccs1 (stereo not drawn),28.5*,i,0.8,-7.0,0.0
COc1ccc2nc(NC(=O)CN3CCOCC3)sc2c1,21.3*,i,6.3,-11.8,-3.5
Clc1ccc(CSc2ccc(-c3cccnc3)nn2)cc1,-1.6,+,21.3,12.9,-4.9
O=C(CN1C(=O)c2ccccc2C1=O)NC1CCC(O)CC1 (stereo not drawn),25.1*,i,-2.2,-6.5,-5.9
O=c1cc(CN2CCN(c3ccc(Cl)c(Cl)c3)CC2)c2ccccc2o1,6.2,i,·,24.9,3.6
c1ccc(-n2cnnc2SCc2nc3ccccc3s2)cc1,-57.9,+,-2.5,-8.8,18.9
O=[N+]([O-])c1ccc(N2CCN(Cc3ccccc3)CC2)c(S(=O)(=O)N2CCOCC2)c1,30.3*,i,1.5,12.5,-4.4
O=C(O)c1ccccc1-c1c2cc(I)c(=O)c(I)c-2oc2c(I)c(O)c(I)cc12,142.0,?,-254.5,-149.5,28.5*!
